Source: PubChem BioAssay (Tox21)
Records with an inconclusive call do not appear. Activity calls are given as the source filed them. Unless noted, the call rests on the fitted dose curve; in most records, active means well fitted curve in the direction sought with a large enough effect in the repeat runs; inconclusive means weak or mixed curves; inactive means no such curve, though single readings can be large; an effect the other way counts as inactive or inconclusive.

What was measured:
[1] = qHTS assay to identify small molecule antagonists of the estrogen receptor beta (ER-beta) signaling pathway - cell viability counter screen (AID 1259382);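 further: HEK293T cells carrying ER-beta-UAS-bla reporter stimulated with estradiol; series mostly up to about 92 µM; nearly all actives have a fitted effect of over 55% in size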
Outline: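 HEK293T ER-beta-UAS-bla, 2% charcoal-stripped FBS; compounds + 1nM E2 16 hr 37C; CellTiter-Glo luminescence, 30 min RT.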

[2] = target: Estrogen receptor (Homo sapiens) (UniProt P03372); experiment: qHTS assay to identify small molecule agonists of the estrogen receptor alpha (ER-alpha) signaling pathway in the presence of an antagonist (AID 1259383; calls by dose curve; further: top concentration of the series differs between compounds; nearly all actives have a fitted effect of over 15% in size)
Outline: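 ER-alpha agonism measured under antagonist challenge: 10.0nM ICI-182,780 (final) plus compound, 15 concentrations, 22hr, VM7Luc4E2 ERE-luciferase cells. Read by luminescence.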

[3] = qHTS assay to identify small molecule agonists or antagonists of the thyroid stimulating hormone receptor (TSHR) signaling pathway - wild type cell line counter screen (AID 1259384; calls by dose curve)
Outline: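 Wild-type Hek293 cells, 800/well, 18 h at 37C, then compound with Ro20-1724 for 30 min RT. cAMP by HTRF (cAMP-d2/anti-cAMP cryptate), 1 h RT, fluorescence read. 15 concentrations, triplicates.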

[4] = target: Thyrotropin receptor (Homo sapiens) (UniProt P16473); experiment: qHTS assay to identify small molecule antagonists of the thyroid stimulating hormone receptor (TSHR) signaling pathway (AID 1259385; calls by dose curve; further: nearly all actives have a fitted effect of over 20% in size)
Outline: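 TSHR-HEK293 cells (800/well) plated 18 h, then compounds with Ro20-1724 and TSH at 1.5 ng/mL final, 30 min at room temperature. cAMP quantified by HTRF (cAMP-d2/anti-cAMP-cryptate, 1 h); 15 concentrations in triplicate.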

[5] = qHTS assay to identify small molecule agonists of the estrogen receptor alpha (ER-alpha) signaling pathway in the presence of an antagonist - cell viability counter screen (AID 1259386);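 further: series mostly up to about 92 µM; cells exposed to compounds for 22 h at 37 °C before the viability read; nearly all actives have a fitted effect of over 30% in size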
Outline: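 Steps: 5-day stripped-FBS culture; seed and incubate 24hr; add ICI-182,780 (10.0nM final); pin 15-point compound titration; incubate 22hr at 37C; add CellTiter-Fluor at 21hr; read fluorescence.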

[6] = target: Progesterone receptor (Homo sapiens) (UniProt P06401); experiment: qHTS assay to identify small molecule agonists of the progesterone receptor (PR) signaling pathway (AID 1346784; calls by dose curve; further: nearly all actives have a fitted effect of over 30% in size)
Outline: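 Seed PR-UAS-bla HEK 293T cells (2% charcoal-stripped FBS), incubate 6 hr at 37C; add compounds in DMSO, 16 hr at 37C; add LiveBLAzer B/G substrate, 2 hr RT; read fluorescence intensity.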

[7] = target: Progesterone receptor (Homo sapiens) (UniProt P06401); experiment: qHTS assay to identify small molecule antagonists of the progesterone receptor (PR) signaling pathway (AID 1346795; active means well fitted inhibition curve with a large enough effect in the signal ratio in the repeat runs, not every such curve was filed as active; the % refers to the signal ratio)
Outline: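 Screening used a GripTite HEK293T line with PR-responsive UAS-beta-lactamase. Cells were challenged with compound in the presence of 1 nM R5020 final for 16 hr at 37C; B/G FRET substrate, 2 hr room temperature, fluorescence.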

[8] = qHTS assay to identify small molecule antagonists of the progesterone receptor (PR) signaling pathway - cell viability counter screen (AID 1346798); further: series mostly up to about 92 µM; nearly all actives have a fitted effect of over 50% in size
Outline: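 Measures cytotoxicity in parallel with the PR antagonist reporter read: HEK293T PR-UAS-bla cells get compound and R5020 for 16 hr, and remaining viable cells are quantified by CellTiter-Glo luminescence.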

[9] = qHTS assay to identify small molecule agonists of the progesterone receptor (PR) signaling pathway - cell viability counter screen (AID 1346799; calls by dose curve; further: nearly all actives have a fitted effect of over 45% in size)
Outline: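 Using the same plates as the PR reporter screen, HEK293T PR-UAS-bla cells received compounds for 16 hr at 37C and were then lysed with CellTiter-Glo; luminescence was read 30 min later at room temperature.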

[10] = qHTS assay to identify small molecule agonists of the TGF-beta/Smad signaling pathway (AID 1346859; active means well fitted activation curve with a large enough effect in the signal ratio in the repeat runs, not every such curve was filed as active; the % refers to the signal ratio; further: series mostly up to about 77 µM)
Outline: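 Beta-lactamase reporter activity downstream of Smad binding elements was measured in stably transfected HEK 293T cells; compounds were incubated for 5 hr, substrate for 2 hr at room temperature.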

[11] = target: Thyrotropin-releasing hormone receptor (Homo sapiens) (UniProt P34981); experiment: qHTS assay to identify small molecule antagonists of the thyrotropin-releasing hormone receptor (TRHR) signaling pathway (AID 1346877; active means well fitted inhibition curve with a large enough effect in the repeat runs, not every such curve was filed as active; further: series mostly up to about 51 µM)
Outline: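 Human TRHR in HEK293 cells; inhibition of the intracellular calcium rise triggered by 1 nM TRH was followed by fluorescence over 3 min. Compounds were run at 15 concentrations, three replicates each.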

[12] = target: Thyrotropin-releasing hormone receptor (Homo sapiens) (UniProt P34981); experiment: qHTS assay to identify small molecule agonists of the thyrotropin-releasing hormone receptor (TRHR) signaling pathway (AID 1346891; calls by dose curve;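 further: HEK293 cells expressing TRHR with calcium dye readout; series mostly up to about 58 µM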)
Outline: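 Overnight-plated (18 h, 37 °C, 5% CO2) TRHR-Hek293 cells; 2 h calcium dye at 37 °C; compound in DMSO; 3-min kinetic fluorescence read.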

[13] = Human pregnane X receptor (PXR) small molecule agonists, qHTS cell viability counter screen (AID 1346977); further: nearly all actives have a fitted effect of over 50% in size
Outline: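 After a 5hr pre-incubation, PXR-Luc HepG2 cells received compounds plus positive control in DMSO and were kept 24hr at 37C. Cell viability was quantified by fluorescence from CellTiter-Fluor added for the final hour.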

[14] = Caspase-3/7 induction in HepG2 cells by small molecules, qHTS assay (AID 1346978); further: nearly all actives have a fitted effect of over 15% in size
Outline: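 Wild-type HepG2 cells, 2,000/well, settled 5 hr at 37 C and 5% CO2, then compound-treated for 17 hr; caspase-3/7 activity read by luminescent Caspase-Glo 3/7 after 30 min at room temperature.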

[15] = Caspase-3/7 induction in CHO-K1 cells by small molecules, qHTS cell viability counter screen (AID 1346979); further: nearly all actives have a fitted effect of over 35% in size
Outline: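 Multiplexed with Caspase-Glo 3/7 in CHO-K1 cells, this counter screen added CellTiter-Fluor after 16hr of compound exposure and recorded fluorescence 1hr later.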

[16] = Caspase-3/7 induction in CHO-K1 cells by small molecules, qHTS assay (AID 1346980); further: nearly all actives have a fitted effect of over 15% in size
Outline: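 Wild-type CHO-K1 cells exposed to compounds for 17hr at 37 C, 5% CO2. Caspase-3/7 activity then measured by Caspase-Glo 3/7 luminescence after 30min at room temperature.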

[17] = Caspase-3/7 induction in HepG2 cells by small molecules, qHTS cell viability counter screen (AID 1346981); further: series mostly up to about 92 µM; nearly all actives have a fitted effect of over 30% in size
Outline: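 The parent HepG2 line is plated at 2,000 cells per well and rested 5 hr before compound pinning from DMSO stocks. Following a 16-hr treatment at 37 C, a fluorogenic live-cell substrate (CellTiter-Fluor) reports viability after 1 hr.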

[18] = target: Nuclear receptor subfamily 1 group I member 2 (Homo sapiens) (UniProt O75469); experiment: Human pregnane X receptor (PXR) small molecule agonists, qHTS assay (AID 1346982); further: nearly all actives have a fitted effect of over 35% in size
Outline: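 After plating in 5% charcoal-stripped FBS and a 5 hr rest, PXR-Luc HepG2 cells received compounds in DMSO. Following 24 hr at 37 C, ONE-Glo was added and light output read.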

[19] = qHTS assay to identify small molecule antagonists of the TGF-beta/Smad signaling pathway - cell viability counter screen (AID 1346824); further: nearly all actives have a fitted effect of over 50% in size
Outline: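 SBE-bla HEK 293T cells, incubated overnight, then compound plus 0.25 ng/mL TGF-beta1 (stock added) for 5 hr at 37 C. Viability was read in the same wells by CellTiter-Glo luminescence after 30 min at room temperature.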

[20] = qHTS assay to identify small molecule agonists of the TGF-beta/Smad signaling pathway - cell viability counter screen (AID 1346829); further: top concentration of the series differs between compounds; nearly all actives have a fitted effect of over 45% in size
Outline: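 SBE-bla HEK 293T cells plated overnight, compound exposure 5 hr at 37 C. Viability read in the same wells by CellTiter-Glo luminescence after 30 min at room temperature, following the beta-lactamase read.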
On the % scale 0 is the no-effect control and ±100 the full control effect.

Sequence of Progesterone receptor (Homo sapiens) (P06401 whole entry, looked up): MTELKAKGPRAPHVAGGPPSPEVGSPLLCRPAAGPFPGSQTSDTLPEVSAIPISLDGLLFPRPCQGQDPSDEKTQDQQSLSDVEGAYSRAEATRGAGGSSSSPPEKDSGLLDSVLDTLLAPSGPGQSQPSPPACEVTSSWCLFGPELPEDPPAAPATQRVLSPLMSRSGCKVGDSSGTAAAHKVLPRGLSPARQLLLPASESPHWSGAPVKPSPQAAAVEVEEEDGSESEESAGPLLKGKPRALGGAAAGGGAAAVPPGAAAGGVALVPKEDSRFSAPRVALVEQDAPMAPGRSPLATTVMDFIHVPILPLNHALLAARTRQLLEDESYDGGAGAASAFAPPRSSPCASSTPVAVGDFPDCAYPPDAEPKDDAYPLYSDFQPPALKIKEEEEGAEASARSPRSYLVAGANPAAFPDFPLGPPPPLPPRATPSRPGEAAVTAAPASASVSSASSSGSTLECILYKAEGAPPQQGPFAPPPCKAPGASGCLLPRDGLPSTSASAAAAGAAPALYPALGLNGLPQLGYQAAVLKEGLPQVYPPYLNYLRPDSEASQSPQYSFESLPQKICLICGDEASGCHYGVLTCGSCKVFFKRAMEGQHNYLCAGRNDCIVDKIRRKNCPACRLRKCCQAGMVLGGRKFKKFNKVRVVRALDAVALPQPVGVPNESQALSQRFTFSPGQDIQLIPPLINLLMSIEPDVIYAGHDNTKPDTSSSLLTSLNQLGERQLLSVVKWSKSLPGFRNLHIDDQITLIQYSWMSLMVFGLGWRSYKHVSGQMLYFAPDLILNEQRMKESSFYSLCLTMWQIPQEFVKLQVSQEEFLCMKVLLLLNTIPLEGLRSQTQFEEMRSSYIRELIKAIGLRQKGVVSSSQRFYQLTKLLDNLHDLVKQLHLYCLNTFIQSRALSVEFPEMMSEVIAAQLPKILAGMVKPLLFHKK
Sequence of Thyrotropin-releasing hormone receptor (Homo sapiens) (P34981 whole entry, looked up): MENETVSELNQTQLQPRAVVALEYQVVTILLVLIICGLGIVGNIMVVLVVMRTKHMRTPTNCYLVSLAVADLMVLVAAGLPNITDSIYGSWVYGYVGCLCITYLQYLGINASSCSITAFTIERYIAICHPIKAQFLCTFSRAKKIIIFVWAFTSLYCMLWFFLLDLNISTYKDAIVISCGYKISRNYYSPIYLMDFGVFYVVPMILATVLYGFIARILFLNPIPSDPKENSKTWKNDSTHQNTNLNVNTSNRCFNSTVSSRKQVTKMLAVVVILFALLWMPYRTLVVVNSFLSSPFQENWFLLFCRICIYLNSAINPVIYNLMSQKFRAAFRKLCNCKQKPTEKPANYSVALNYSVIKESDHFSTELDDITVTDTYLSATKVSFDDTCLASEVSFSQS
Sequence of Thyrotropin receptor (Homo sapiens) (P16473 whole entry, looked up): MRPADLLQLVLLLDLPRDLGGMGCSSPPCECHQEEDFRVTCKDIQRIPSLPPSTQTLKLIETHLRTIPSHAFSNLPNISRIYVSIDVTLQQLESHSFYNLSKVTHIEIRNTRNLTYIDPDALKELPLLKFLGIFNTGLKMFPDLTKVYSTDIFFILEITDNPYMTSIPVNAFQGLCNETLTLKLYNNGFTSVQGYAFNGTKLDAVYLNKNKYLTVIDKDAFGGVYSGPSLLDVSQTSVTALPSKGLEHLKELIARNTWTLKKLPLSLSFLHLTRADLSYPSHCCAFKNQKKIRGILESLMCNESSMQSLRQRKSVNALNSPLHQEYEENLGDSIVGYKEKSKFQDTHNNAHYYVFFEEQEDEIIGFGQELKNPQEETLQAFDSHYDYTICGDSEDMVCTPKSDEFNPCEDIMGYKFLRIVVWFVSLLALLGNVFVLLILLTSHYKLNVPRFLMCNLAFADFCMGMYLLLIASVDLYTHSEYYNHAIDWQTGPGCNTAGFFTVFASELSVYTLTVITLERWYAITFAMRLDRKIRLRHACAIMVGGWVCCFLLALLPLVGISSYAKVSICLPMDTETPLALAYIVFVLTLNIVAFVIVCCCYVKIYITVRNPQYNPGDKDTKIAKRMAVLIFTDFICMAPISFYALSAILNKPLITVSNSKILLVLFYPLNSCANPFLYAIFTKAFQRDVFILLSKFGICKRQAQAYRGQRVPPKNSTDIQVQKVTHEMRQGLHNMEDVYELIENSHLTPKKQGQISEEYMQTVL
Sequence of Estrogen receptor (Homo sapiens) (P03372 whole entry, looked up): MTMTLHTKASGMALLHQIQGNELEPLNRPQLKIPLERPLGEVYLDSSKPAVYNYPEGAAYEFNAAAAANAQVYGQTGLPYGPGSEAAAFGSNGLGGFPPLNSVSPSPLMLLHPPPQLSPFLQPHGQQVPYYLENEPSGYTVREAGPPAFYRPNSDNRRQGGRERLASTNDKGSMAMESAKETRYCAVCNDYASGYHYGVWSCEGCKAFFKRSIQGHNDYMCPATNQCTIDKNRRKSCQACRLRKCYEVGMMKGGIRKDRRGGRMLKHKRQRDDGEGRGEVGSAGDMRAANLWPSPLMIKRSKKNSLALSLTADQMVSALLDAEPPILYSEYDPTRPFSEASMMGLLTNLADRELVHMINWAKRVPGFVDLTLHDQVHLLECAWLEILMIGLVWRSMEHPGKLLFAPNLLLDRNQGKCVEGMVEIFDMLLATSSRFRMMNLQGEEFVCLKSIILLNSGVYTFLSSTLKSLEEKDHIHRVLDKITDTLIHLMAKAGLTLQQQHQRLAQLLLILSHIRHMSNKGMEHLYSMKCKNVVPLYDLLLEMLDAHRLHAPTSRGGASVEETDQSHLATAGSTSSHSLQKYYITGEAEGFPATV
Sequence of Nuclear receptor subfamily 1 group I member 2 (Homo sapiens) (O75469 whole entry, looked up): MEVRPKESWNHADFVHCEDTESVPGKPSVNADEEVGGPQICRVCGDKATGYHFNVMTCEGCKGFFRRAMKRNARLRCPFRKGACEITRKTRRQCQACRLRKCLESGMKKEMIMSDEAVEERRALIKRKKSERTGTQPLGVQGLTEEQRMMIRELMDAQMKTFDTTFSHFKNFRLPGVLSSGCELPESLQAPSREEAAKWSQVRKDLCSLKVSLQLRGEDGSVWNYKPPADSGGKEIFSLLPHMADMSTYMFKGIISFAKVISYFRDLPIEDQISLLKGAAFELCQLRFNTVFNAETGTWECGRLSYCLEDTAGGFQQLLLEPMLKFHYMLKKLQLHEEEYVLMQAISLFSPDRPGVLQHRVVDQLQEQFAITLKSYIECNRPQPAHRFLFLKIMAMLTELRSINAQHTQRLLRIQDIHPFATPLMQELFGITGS

Nc1ccnc(=O)[nH]1
inactive: outcome [1] | outcome [2] | outcome [3] | outcome [4] | Potency [5] | Potency [6] | Potency [7] | Potency [8] | Potency [9] | outcome [10] | outcome [11] | outcome [12] | Potency [13] | outcome [14] | Potency [15] | outcome [16] | Potency [17] | Potency [18]

Nc1ccc(C(=O)OCC(O)CO)cc1 (stereo not given)
inactive: outcome [1] | outcome [2] | outcome [3] | outcome [4] | Potency [5] | Potency [6] | Potency [7] | Potency [8] | outcome [19] | outcome [20] | outcome [10] | outcome [11] | outcome [12] | Potency [13] | outcome [14] | Potency [15] | outcome [16] | Potency [17]

CC(=O)c1ccc(OCC(=O)N2CCCCC2)cc1
inactive: outcome [1] | outcome [2] | outcome [3] | outcome [4] | Potency [5] | Potency [6] | Potency [7] | Potency [8] | Potency [9] | outcome [19] | outcome [20] | outcome [10] | outcome [11] | outcome [12] | outcome [14] | Potency [15] | Potency [17]

C=CCCCCCCCCCCC
inactive: activity change, negative = cytotoxicity [1] 4.44% [at 8.39 µM] | activation [2] 0.334% [at 8.39 µM] | cAMP activity change [3] 1.9% [at 8.39 µM] | activity change, negative = inhibition [4] 3.13% [at 8.39 µM] | activity change, negative = cytotoxicity [5] -2.37% [at 8.39 µM] | activation [6] -0.805% [at 8.39 µM] | activity change, negative = inhibition [7] 5.07% [at 8.39 µM] | activity change, negative = cytotoxicity [8] -5.87% [at 8.39 µM] | activity change, negative = cytotoxicity [9] -1.19% [at 8.39 µM] | viability change, negative = cytotoxic [19] 12.5% [at 6.97 µM] | activity change, negative = cytotoxicity [20] -3.69% [at 6.97 µM] | activation [10] -3.71% [at 6.97 µM] | activity, negative = inhibition [11] 4.06% [at 4.65 µM] | activation [12] -0.423% [at 5.23 µM] | activity change, negative = cytotoxicity [13] -1.17% [at 8.39 µM] | caspase activation [14] -1.35% [at 8.39 µM] | activity change, negative = cytotoxicity [15] -0.387% [at 8.39 µM] | activity change, negative = cytotoxicity [17] 0.644% [at 8.39 µM]

Cc1nc([N+](=O)[O-])cn1-c1ccc([N+](=O)[O-])cc1
inactive: outcome [1] | outcome [2] | outcome [3] | outcome [4] | Potency [5] | Potency [6] | Potency [7] | Potency [8] | Potency [9] | outcome [19] | outcome [20] | outcome [10] | outcome [11] | outcome [12] | Potency [13] | outcome [14] | Potency [15] | Potency [17] | Potency [18]

CC(C)(C)c1ccc(C=O)cc1
inactive: outcome [1] | outcome [2] | outcome [3] | outcome [4] | Potency [5] | Potency [6] | Potency [7] | Potency [8] | Potency [9] | outcome [19] | outcome [20] | outcome [10] | outcome [11] | outcome [12] | Potency [13] | outcome [14] | Potency [15] | outcome [16] | Potency [17] | Potency [18]
